Laboratory results as given in the supplement of paper PMC12645437, “Orthogonal IMiD-Degron Pairs Induce Selective Protein Degradation in Cells” (ACS Chemical Biology, 2025).
Whole data set: some 8,300 sequences, median “log2 fold change of degron read counts, EGFP-low vs EGFP+ sorted cells (limma voom), compound-induced degradation” near -1.1, cut for the highest 2% near 3.2. Only a selection was taken, and the highest values are over-represented in it overall.

T1: CRBN, Q96SW2
T1 chain: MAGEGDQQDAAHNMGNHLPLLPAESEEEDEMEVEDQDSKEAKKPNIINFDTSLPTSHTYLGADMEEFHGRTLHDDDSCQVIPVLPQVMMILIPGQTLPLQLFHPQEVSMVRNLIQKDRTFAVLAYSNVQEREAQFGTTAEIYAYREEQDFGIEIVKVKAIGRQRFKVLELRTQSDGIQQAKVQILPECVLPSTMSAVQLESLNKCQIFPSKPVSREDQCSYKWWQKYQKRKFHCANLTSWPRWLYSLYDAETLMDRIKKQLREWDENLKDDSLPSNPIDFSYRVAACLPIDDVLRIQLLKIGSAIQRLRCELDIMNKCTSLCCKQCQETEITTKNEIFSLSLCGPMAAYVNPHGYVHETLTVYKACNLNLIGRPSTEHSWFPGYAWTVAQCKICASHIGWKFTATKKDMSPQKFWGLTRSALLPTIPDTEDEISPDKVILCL


Molecular target: T1, CRBN, Q96SW2
Assay: log2 fold change of degron read counts, EGFP-low vs EGFP+ sorted cells (limma voom), compound-induced degradation; higher = more compound-induced degradation of the degron-EGFP fusion; degrons are variants of IKZF1/3 zinc finger 2; compound dose not given here
Conditions: Jurkat, 18 h
[1] = compound: compound 19 (5-tert-butyl-thalidomide)
[2] = compound: compound 22 (5-morpholino-thalidomide)
[3] = compound: compound 33 (diphenyl IMiD analogue)
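Also: pooled lentiviral library of zinc finger degron-EGFP fusions in mCherry-positive Jurkat cells, FACS-sorted after compound exposure, with degron abundance counted by next-generation sequencing.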

Row | Sequence | log2 fold change of degron read counts [1] | log2 fold change of degron read counts [2] | log2 fold change of degron read counts [3] | log2 fold change of degron read counts (compound: thalidomide)
1 | FKCPICGHRFTQKGNLLRHIKL [46F_47K_49P_50I_52G_53H_54R_55F_67L_, Q9UKT9] | -2.63 | -2.88 | -3.36 | -2.52
2 | FQCDICGAFFTQKGNLLRHIKL [46F_47Q_49D_50I_52G_53A_54F_55F_67L_, Q9UKT9] | -2.31 | -1.64 | 0.643 | 0.872
3 | FECNQCGRDFTQKGNLLRHIKL [46F_47E_49N_50Q_52G_53R_54D_55F_67L_, Q9UKT9] | -3.19 | -3.55 | -3.13 | -3.35
4 | LQCPICGFCCTQKGNLLRHIKL [46L_47Q_49P_50I_52G_53F_54C_55C_67L_, Q9UKT9] | 1.14 | 2.25 | 2.13 | 3.61
5 | LFCPICGFCCTQKGNLLRHIKL [46L_47F_49P_50I_52G_53F_54C_55C_67L_, Q9UKT9] | 3.44 | 3.46 | 2.76 | 2.26
6 | LCCPICGFCCTQKGNLLRHIKL [46L_47C_49P_50I_52G_53F_54C_55C_67L_, Q9UKT9] | 1.74 | 2.1 | 2.79 | 2.63
7 | LVCPICGFCCTQKGNLLRHIKL [46L_47V_49P_50I_52G_53F_54C_55C_67L_, Q9UKT9] | 1.02 | 2.52 | 2.24 | 2.97
8 | LICPICGFCCTQKGNLLRHIKL [46L_47I_49P_50I_52G_53F_54C_55C_67L_, Q9UKT9] | 0.314 | 1.98 | 1.85 | 2.51
9 | LLCPICGFCCTQKGNLLRHIKL [46L_47L_49P_50I_52G_53F_54C_55C_67L_, Q9UKT9] | 0.766 | 0.49 | 1.44 | 1.92
10 | LNCPICGFCCTQKGNLLRHIKL [46L_47N_49P_50I_52G_53F_54C_55C_67L_, Q9UKT9] | 1.6 | 0.635 | 0.926 | 1.15
11 | LMCPICGFCCTQKGNLLRHIKL [46L_47M_49P_50I_52G_53F_54C_55C_67L_, Q9UKT9] | 0.471 | 1.34 | 2.61 | 2.08
12 | LYCPICGFCCTQKGNLLRHIKL [46L_47Y_49P_50I_52G_53F_54C_55C_67L_, Q9UKT9] | 3.56 | 3.56 | 2.91 | 1.99
13 | LHCPICGFCCTQKGNLLRHIKL [46L_47H_49P_50I_52G_53F_54C_55C_67L_, Q9UKT9] | 2.7 | 2.71 | 2.46 | 1.82
14 | LDCPICGFCCTQKGNLLRHIKL [46L_47D_49P_50I_52G_53F_54C_55C_67L_, Q9UKT9] | 0.0932 | -0.387 | 0.637 | 1.33
15 | LWCPICGFCCTQKGNLLRHIKL [46L_47W_49P_50I_52G_53F_54C_55C_67L_, Q9UKT9] | 3.2 | 3.49 | 2.92 | 2.17
16 | FVCNVCGARFTQKGNLLRHIKL [46F_47V_49N_50V_52G_53A_54R_55F_67L_, Q9UKT9] | -0.689 | 0.0526 | -0.518 | 0.565
17 | FDCEICGHAFTQKGNLLRHIKL [46F_47D_49E_50I_52G_53H_54A_55F_67L_, Q9UKT9] | -2.17 | -2.36 | -2.99 | -2.62
18 | FQCEICGHAFTQKGNLLRHIKL [46F_47Q_49E_50I_52G_53H_54A_55F_67L_, Q9UKT9] | -3.35 | -3.01 | -2.87 | -1.5
